Records with an inconclusive call do not appear. A call without a number means that no potency is given here. Active and inactive are the calls of the source. The call rests on the fitted dose curve.
Experiment: Confirmatory qHTS to identify inhibitors of SARS-CoV-2 cell entry (AID 1645844); further: nearly all actives have a fitted effect of over 45% in size; further: potency means the concentration at half of the fitted maximal effect
Settings: SARS-CoV-2 pseudotyped particle cell entry, luciferase; series mostly up to 57.2 µM
How it was run: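 Luminescence entry read-out after 48 h: spike-pseudotyped MLV particles (Wuhan-Hu-1, 19-aa C-terminal truncation) added to compound-pretreated (1 h) HEK293-ACE2 cells; Data were normalised to bald PP and spike PP wells.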

**Q.** Which Potency does the source give for `CO[C@H]1C[C@H](O[C@@H]2[C@H](C)O[C@H](O[C@@H]3/C(C)=C/C[C@@H]4C[C@@H](C[C@]5(C=C[C@H](C)[C@@H](C6CCCCC6)O5)O4)OC(=O)[C@@H]4C=C(C)C(O)[C@H]5OC/C(=C\C=C\[C@@H]3C)[C@]54O)C[C@@H]2OC)O[C@@H](C)[C@@H]1O` (stereo partly drawn) here?
**A.** 2.71 µM (active)

**Q.** For `C[C@H]1[C@H](OC(=O)CCC(=O)O)O[C@@H]2O[C@@]3(C)CC[C@H]4[C@H](C)CC[C@@H]1[C@@]24OO3`, which Potency is on record?
**A.** 1.36 µM (active)

**Q.** With `CO[C@H](C(=O)[C@@H](O)[C@@H](C)O)C1Cc2cc3cc(O[C@H]4C[C@@H](O[C@H]5C[C@@H](O)[C@H](O)[C@@H](C)O5)[C@@H](O)[C@@H](C)O4)c(C)c(O)c3c(O)c2C(=O)[C@H]1O[C@H]1C[C@@H](O[C@H]2C[C@@H](O[C@H]3C[C@](C)(O)[C@H](O)[C@@H](C)O3)[C@H](O)[C@@H](C)O2)[C@H](O)[C@@H](C)O1` (stereo partly drawn) as the molecule, how does the Potency read?
**A.** 0.171 µM (active)

**Q.** For `CN(C)C(=O)c1cc2cnc(Nc3ccc(N4CCNCC4)cn3)nc2n1C1CCCC1`, which Potency is on record?
**A.** inactive

**Q.** For `Cc1c(N)nc(C(CC(N)=O)NCC(N)C(N)=O)nc1C(=O)NC(C(=O)NC(C)C(O)C(C)C(=O)NC(C(=O)NCCc1nc(-c2nc(C(=O)NCCCN[C@@H](C)c3ccccc3)cs2)cs1)C(C)O)C(O[C@@H]1O[C@@H](CO)[C@@H](O)[C@H](O)[C@@H]1O[C@H]1O[C@H](CO)[C@@H](O)[C@H](OC(N)=O)[C@@H]1O)c1cnc[nH]1` (stereo partly drawn), which Potency is on record?
**A.** 0.0215 µM (active)

**Q.** For `CCOc1nc2cccc(C(=O)OC(C)OC(=O)OC3CCCCC3)c2n1Cc1ccc(-c2ccccc2-c2nn[nH]n2)cc1` (stereo not drawn), which Potency is on record?
**A.** 2.41 µM (active)

Experiment: Cytotoxicity counterscreen for inhibitors of SARS-CoV-2 cell entry (AID 1645845); further: nearly all actives have a fitted effect of over 50% in size
Settings: cell viability (SARS-CoV-2 entry assay cells); series mostly up to 57.1 µM
How it was run: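 ATP-content luminescence (ATPLite 1step, 15 min RT) read after 48 h compound exposure of Expi293F cells stably expressing human ACE2; normalized to cells-only wells and media-only wells.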

**Q.** Which Potency does the source give for `CO[C@H]1C[C@H](O[C@@H]2[C@H](C)O[C@H](O[C@@H]3/C(C)=C/C[C@@H]4C[C@@H](C[C@]5(C=C[C@H](C)[C@@H](C6CCCCC6)O5)O4)OC(=O)[C@@H]4C=C(C)C(O)[C@H]5OC/C(=C\C=C\[C@@H]3C)[C@]54O)C[C@@H]2OC)O[C@@H](C)[C@@H]1O` (stereo partly drawn) here?
**A.** inactive

**Q.** With `OCCOc1ccc(/C(=C(/CCCl)c2ccccc2)c2ccccc2)cc1` as the molecule, how does the Potency read?
**A.** inactive

**Q.** For `CNCc1cc(-c2ccccc2F)n(S(=O)(=O)c2cccnc2)c1`, which Potency is on record?
**A.** inactive

**Q.** With `CCCCCCCCC=CCCCCCCCC(=O)NCCOC(=O)CC(C(=O)O)S(=O)(=O)O` (stereo not drawn) as the molecule, how does the Potency read?
**A.** inactive

**Q.** Which activity change, negative = cytotoxicity does the source give for `COc1cc2c(cc1O)CCN[C@]21CS[C@@H]2c3c(OC(C)=O)c(C)c4c(c3[C@H](COC1=O)N1[C@@H]2[C@H]2c3c(cc(C)c(OC)c3O)C[C@@H]([C@@H]1O)N2C)OCO4` here?
**A.** -20.3% [at 11.3 µM] (inactive)

**Q.** Which Potency does the source give for `CO[C@H](C(=O)[C@@H](O)[C@@H](C)O)C1Cc2cc3cc(O[C@H]4C[C@@H](O[C@H]5C[C@@H](O)[C@H](O)[C@@H](C)O5)[C@@H](O)[C@@H](C)O4)c(C)c(O)c3c(O)c2C(=O)[C@H]1O[C@H]1C[C@@H](O[C@H]2C[C@@H](O[C@H]3C[C@](C)(O)[C@H](O)[C@@H](C)O3)[C@H](O)[C@@H](C)O2)[C@H](O)[C@@H](C)O1` (stereo partly drawn) here?
**A.** inactive

**Q.** With `CN(C)C(=O)c1cc2cnc(Nc3ccc(N4CCNCC4)cn3)nc2n1C1CCCC1` as the molecule, how does the Potency read?
**A.** inactive

**Q.** With `CNC(C)C(O)c1ccccc1` (stereo not drawn) as the molecule, how does the Potency read?
**A.** inactive

**Q.** With `CCOc1nc2cccc(C(=O)OC(C)OC(=O)OC3CCCCC3)c2n1Cc1ccc(-c2ccccc2-c2nn[nH]n2)cc1` (stereo not drawn) as the molecule, how does the Potency read?
**A.** inactive

**Q.** For `NCCS[As](SCCN)c1ccc(Nc2nc(N)nc(N)n2)cc1`, which Potency is on record?
**A.** inactive

**Q.** For `COc1ccc2c(c1)OC(C)(C)C(c1ccccc1)C2c1ccc(OCCN2CCCC2)cc1` (stereo not drawn), which Potency is on record?
**A.** inactive

**Q.** With `COc1cc(CNC(=O)CCCC/C=C/C(C)C)ccc1O` as the molecule, how does the Potency read?
**A.** inactive
